# GAA850 FXN act: activators of GAA850 frataxin (FXN) promoter; 360,000 compounds, 0.56% hits; HEK293 lucGAA850 FXN promoter luciferase reporter, 24 h; percent of 10 µM SAHA response; activation, % at 6 µM;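 active = activation above the average of all compounds screened plus 3 SD, cutoff fixed separately per campaign, cut at about 7.5% in these data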;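 note: 0% = DMSO wells and 100% = 10 µM SAHA wells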
# AHR activator: activators of human aryl hydrocarbon receptor; P35869; AHR-responsive luciferase reporter cells, luminescence; activation, % at 5 µM; 320,000 compounds, 2.5% hits; AID 2796; in the data active = activation above about 47%;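 note: 0% = vehicle wells and 100% = reference agonist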
# Target sequence (P35869 whole entry, looked up): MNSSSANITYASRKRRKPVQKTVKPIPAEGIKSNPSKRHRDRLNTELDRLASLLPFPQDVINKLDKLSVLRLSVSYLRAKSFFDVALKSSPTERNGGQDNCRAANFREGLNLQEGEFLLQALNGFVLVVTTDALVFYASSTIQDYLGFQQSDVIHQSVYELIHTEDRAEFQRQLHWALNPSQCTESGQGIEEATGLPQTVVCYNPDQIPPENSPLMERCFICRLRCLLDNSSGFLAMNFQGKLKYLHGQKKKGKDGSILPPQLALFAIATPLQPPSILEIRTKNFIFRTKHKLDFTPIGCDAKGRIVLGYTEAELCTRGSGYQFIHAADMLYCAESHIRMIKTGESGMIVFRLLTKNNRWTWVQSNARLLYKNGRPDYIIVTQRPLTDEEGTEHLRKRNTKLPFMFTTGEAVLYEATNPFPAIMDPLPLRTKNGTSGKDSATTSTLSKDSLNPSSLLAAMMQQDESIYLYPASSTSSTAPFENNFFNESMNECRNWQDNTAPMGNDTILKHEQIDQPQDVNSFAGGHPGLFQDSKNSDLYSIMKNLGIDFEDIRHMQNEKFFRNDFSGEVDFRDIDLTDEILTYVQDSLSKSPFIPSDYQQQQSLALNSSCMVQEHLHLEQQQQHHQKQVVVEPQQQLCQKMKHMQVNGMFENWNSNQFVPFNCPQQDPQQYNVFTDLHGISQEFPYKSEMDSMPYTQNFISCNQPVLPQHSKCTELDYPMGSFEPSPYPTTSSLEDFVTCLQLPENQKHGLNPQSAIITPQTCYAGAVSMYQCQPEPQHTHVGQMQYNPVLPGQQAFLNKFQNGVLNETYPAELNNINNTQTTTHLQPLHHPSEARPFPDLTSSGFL
# HSF1 inhib: HSF1 inhibition. AID 2098. 300,000 compounds, 0.77% hits. activity change, negative = inhibition, % at 7.5 µM (by protocol). NIH3T3-HGL HSE-luciferase, MG132-induced, luminescence 8 h; hits give low values;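 active = more than half of replicate wells show activity change below -50%, luminescence cut by over half; inconclusive = some wells, but at most half, below -50%; inactive = no replicate well below -50%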;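 note: luciferase reports HSF-1 transcriptional activity via heat shock element; 0% = median of DMSO wells and -100% = zero luminescence signal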
# NR0B1 inh: NR0B1 (DAX1) inhibition; P51843; HEK293 Gal4-DAX1 luciferase reporter, luminescence; inhibition, % at 6.75 µM; 340,000 compounds, 0.99% hits; AID 504766;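 active = inhibition above the mean over all tested compounds plus 3 SD, cut at about 4.2% in these data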;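 note: 0% = DAX1-transfected cells with DMSO and 100% = empty-vector control cells with DMSO; inhibition shows as a rise in luminescence from relieved DAX1 repression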
# HSP90 refold inh: inhibitors of HSP90 luciferase refolding in rabbit reticulocyte lysate. luciferase refolding luminescence, 3 h. inhibition, % at 5.6 µM. 290,000 compounds, 0.91% hits. AID 1789;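 active = inhibition above the screen-wide mean plus 3 SD, computed separately per campaign, cut at about 16% in these data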;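 note: 0% = DMSO wells and 100% = 60 µM geldanamycin wells; inhibitors lower the luminescence because luciferase stays unfolded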
# HSF1 activator: increases HSF-1 driven luciferase reporter signal; 300,000 compounds, 1.7% hits; NIH3T3-HGL HSF-1 luciferase reporter, MG132, 8 h; 100% = twice DMSO control signal; AID 504408; activation, % at 9 µM;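 active = mean replicate activation of at least 50% with a set share of replicates each reaching 50%; inconclusive = only one of those two conditions met; inactive = mean below 50% and too few replicates reaching it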;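 note: 0% = median of the neutral control wells and 100% = twice that signal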
# The depositor's hits bear a star; ? = inconclusive; nt = not tested or not shown. Sampled rows, rich in hits. Any-hit rate of the full collection: about 5.9%.
SMILES,GAA850 FXN act,AHR activator,HSF1 inhib,NR0B1 inh,HSP90 refold inh,HSF1 activator
O=C(CNC(=O)c1cccs1)Nc1cccc(S(=O)(=O)N2CCOCC2)c1,2.2,nt,nt,-0.2,nt,nt
CSc1nnc([C@@H]2CCCN2C(=O)OC(C)(C)C)o1,0.7,2.1,-3.1,-0.1,2.7,-1.5
Cc1ccc(C(=O)CSc2cc(C)[nH]c(=O)n2)cc1,0.7,6.7,11.4,5.0*,4.6,21.4
NCCCC(=O)O,1.9,-3.6,-70.4*,-0.4,0.9,-75.8
COc1ccc(C(=O)NC2=Nc3ccccc3N=C(C)C2c2ccccc2)cc1 (stereo unspecified),4.6,5.2,10.4,17.9*,-2.3,28.3
CCC(CC)c1nnc(NC(=O)c2ccc3c(c2)OCO3)s1,4.4,63.5*,16.3,1.9,-3.8,33.7
O=C(CCCc1ccccc1)Nc1nnc(C(F)(F)F)s1,0.7,1.7,-6.9,-1.1,-3.5,-22.7
c1cnc(SCCOc2cccc3ccccc23)nc1,4.7,7.6,32.5,2.9,-3.8,?
CCc1nc2c(OCc3ccccc3C)cccn2c1N(C)C(=O)C(C)C,-0.5,nt,nt,nt,nt,nt
O=C1/C(=C\c2ccc3c(c2)OCO3)CCC/C1=C/c1ccc2c(c1)OCO2,1.1,48.5*,0.5,-0.2,-0.1,-9.3
CC(=O)N1CCc2cc(S(=O)(=O)N3CCOCC3)ccc21,1.1,0.4,2.3,4.6*,12.6,-2.9
O=C(NCc1ccco1)c1ccc(-c2ccccc2Cl)o1,3.9,6.0,15.2,7.0*,-3.0,5.9
O=C1C=C(c2ccc3c(c2)OCO3)C[C@@H](c2ccc3c(c2)OCO3)C1,3.1,60.9*,nt,1.1,nt,nt
O=C(CCl)N1N=C(c2ccco2)CC1c1cccs1 (stereo unspecified),-16.8,1.7,28.7,-3.5,-3.9,54.8*
Cc1cn([C@H]2C[C@H](O)[C@@H](CCC(=O)NCc3ccc(N(C)C)cc3)O2)c(=O)[nH]c1=O,0.7,nt,nt,0.5,nt,nt
CCCCCOC(=O)c1[nH]c2c(c1C)C(=O)C(C(=O)OC)C(C)C2 (stereo unspecified),5.5,6.8,57.1,-0.8,-6.0,76.2*
CCCCC(=O)Nc1nn(CCC)c2nc3ccccc3cc12,-0.7,47.5*,nt,-1.0,-6.4,nt
Cc1ccc(-c2cn3cccnc3n2)cc1NC(=O)c1c(-c2ccccc2Cl)noc1C,-4.6,47.6*,-3.5,0.1,3.4,13.3
COC(=O)c1ccc2nc(Nc3nc4c(F)cc(F)cc4s3)sc2c1,-10.1,-5.6,-87.8*,-4.9,77.3*,-90.1
O=C(O)c1ccc(NC(=O)c2ccccc2NC(=O)c2ccccc2Cl)cc1,1.1,-0.5,8.8,4.5*,-2.6,-1.5
Cc1nc(NC(=O)CN2CCN(c3ccccc3F)CC2)sc1C(=O)N(C)C,1.4,-0.3,-2.6,-0.2,16.5*,-6.8
C=CCn1cccc(C(=O)Nc2ccc(SC)cc2)c1=O,3.6,64.7*,-17.4,-0.4,0.9,-28.0
CC(=O)c1cccc(NC(=O)c2ccc([N+](=O)[O-])o2)c1,0.9,6.5,45.3,-2.1,nt,54.8*
Cc1nc(Nc2ccccc2O)c2oc3ccccc3c2n1,0.1,nt,-8.2,-0.8,5.1,-0.6
Clc1cc(Cl)c2nc(N3CCOCC3)sc2c1,1.7,32.5,19.6,4.8*,0.7,33.9
SMILES,GAA850 FXN act,AHR activator,HSF1 inhib,NR0B1 inh,HSP90 refold inh,HSF1 activator
Cc1ncsc1C(=O)N1N=C2/C(=C/c3ccc(N4CCOCC4)cc3)CCCC2C1c1ccc(N2CCOCC2)cc1 (stereo unspecified),0.8,11.6,1.7,1.0,7.7,-1.7
O=C(CSc1nnc(CNC(=O)c2cccs2)o1)NCc1ccc(F)cc1,2.5,0.9,-55.1*,-0.4,3.2,-64.0
CC(=O)Nc1c(-c2ccc3ccccc3c2)nc2ccccn12,4.8,51.3*,10.2,4.2*,-3.9,8.6
O=C(COC(=O)c1cccc([N+](=O)[O-])c1)NCC1CCCO1 (stereo unspecified),0.5,-2.4,3.4,-0.7,-4.1,14.7
Cn1c(SCC(=O)NCc2ccc(F)cc2)ncc(C(=O)Nc2ccccc2)c1=O,1.9,12.0,21.7,1.6,nt,29.0
O=S(=O)(Nc1nc2ccccc2nc1N1CCc2ccccc2C1)c1ccc(Br)cc1,-1.0,23.9,nt,-1.0,16.8*,nt
COc1c(C)cccc1C(=O)Nc1ccc(N2CCOCC2)c(Cl)c1,4.5,-4.2,25.0,1.6,3.9,60.3*
Cc1ccccc1OCCN1C(=O)c2ccccc2C1=O,3.5,32.9,16.9,1.8,-3.0,20.4
O=C(N/N=C/c1cccnc1)c1cc(Br)ccc1O,2.6,29.1,6.7,0.2,2.1,7.5
COCc1cc(CN2CCN(CCCc3ccccc3)C(CCO)C2)ccc1OC (stereo unspecified),-0.4,-1.2,-10.2,-0.1,-2.4,-4.3
NCCCn1c(C(=O)c2ccc(Cl)cc2)c2ccc([N+](=O)[O-])cc2[n+]1[O-],-1.5,40.8,4.5,2.0,nt,20.5
C[C@H](NC(=O)c1ccccc1F)C(=O)N1CCC2(CC1)NCCc1[nH]cnc12,0.5,1.0,-2.8,0.8,0.8,-9.1
CC1=NN(c2ccccc2)C(=O)C1N=Nc1ccc(C)cc1 (stereo unspecified),nt,8.8,2.0,nt,-1.9,20.1
CCOC(=O)C1C(C(=O)OCC)C2C(=O)C3C(C(=O)OCC)C(C(=O)OCC)C3C(=O)C12 (stereo unspecified),-1.2,nt,nt,nt,nt,nt
O=C(/C=C/c1ccccc1Cl)NC(=S)Nc1ccccc1C(=O)NC1CCCCC1,-5.0,7.0,-1.0,-0.4,-3.0,3.6
NC(=O)C1CCN(C(=O)C(Cc2ccccc2)NC(=O)c2ccccc2)CC1 (stereo unspecified),0.2,0.5,nt,-0.7,nt,nt
CCOc1ccc(S(=O)(=O)N2CCCCC2)cc1NC(=O)CCNC(=O)c1ccco1,-0.8,nt,nt,-0.5,nt,nt
CCOc1ccccc1NC(=O)c1sc2ncn(CC(=O)N3CCOCC3)c(=O)c2c1C,1.3,54.7*,-6.8,1.2,2.8,1.8
Clc1ccc(Cn2c(/C=C/c3ccco3)nc3ccccc32)cc1,4.7,8.2,4.4,1.8,-1.1,37.9
O=C(c1cc2c(s1)CCCC2)N1CCN(Cc2ccc3c(c2)OCO3)CC1,1.2,0.1,-4.3,0.8,-2.3,14.9
COc1cc2c(=O)n(CCC(=O)NCC3CCCO3)c(=O)n(CC(=O)Nc3ccc(C)cc3)c2cc1OC (stereo unspecified),-0.7,1.2,-3.5,0.1,-2.6,12.7
O=C(CSc1nc2ccccc2s1)NCCOc1ccc(Cl)cc1,-3.0,48.1*,-1.4,0.3,0.9,-13.1
CC1(C)CC(=O)C2=C(C1)OC(N)=C(C#N)C2c1cccs1 (stereo unspecified),2.5,4.1,-1.5,-0.5,-0.8,-6.1
COc1cc2c(cc1NC(=O)COC(=O)[C@@H](NC(=O)c1ccccc1F)C(C)C)oc1ccccc12,0.7,58.9*,11.8,-0.7,1.0,11.0
